30 molecules from PubChem BioAssay (NCATS) can be followed below.

In test [1] the target is Cellular tumor antigen p53 (Homo sapiens) (UniProt P04637). Briefly: Primary qHTS for small molecule compounds that upregulate eGFP-tagged delta133p53alpha (in N-terminal) cells. (AID 2060322).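 For activation: series mostly up to about 56 µM; 0% = DMSO vehicle and 100% = reference activator.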 Note: nearly all actives have a fitted effect of over 75% in size. Note: potency is the fitted concentration of half-maximal effect. Particulars: NCI-H358 eGFP-delta133p53alpha fluorescence, 24 h; activation: stronger effect = higher value. In a few lines:
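NCI-H358 cells pre-induced 24 h with 10 ng/ml doxycycline to express N-terminal eGFP-delta133p53alpha, then dosed 24 h at 37C without doxycycline; fixed, Hoechst-stained, GFP intensity by laser scanning cytometry, normalized to DMSO (0%) and 57.5 uM 5-azacytidine (100%).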

Test [2] shares this target. Briefly: Primary qHTS for small molecule compounds that upregulate eGFP-tagged delta133p53alpha (in C-terminal) cells. (AID 2060324). Note: potency is the fitted concentration of half-maximal effect. In a few lines: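 In this qHTS, GFP-tagged delta133p53alpha levels are measured in fixed NCI-H358 cells after 24 h compound exposure at 37 °C. The cells are pre-induced with 100 ng/ml doxycycline, and signal is normalized to DMSO-treated wells as 0%.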
(In general: In qHTS, concentration-response curves come from the screen itself.)

Test [3] has as its target Aldehyde dehydrogenase, mitochondrial (Homo sapiens) (UniProt P05091). Description: qHTS for Inhibitors of the Aldehyde Dehydrogenase Family (ALDH2) Validation screens (AID 2061302; active = well fitted inhibition curve with a large enough effect; title and protocol of this record describe different tests;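 note: plate controls were DMSO vehicle for no effect and maximal DPI positive control response for full effect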).
In test [4] the target is Retinaldehyde dehydrogenase 3 (Homo sapiens) (UniProt P47895). Description: qHTS for Inhibitors of the Aldehyde Dehydrogenase Family (ALDH1A3) Validation screen (AID 2061312). Note: % is set by controls: 0 for no effect and ±100 for the full control effect; nearly all actives have a fitted effect of over 45% in size.

Where “and” joins values, the source holds several entries; their conditions need not be identical. Equal entries are not always repeated. Records with an inconclusive call do not appear. Values without a mark were called inactive. Calls of active or inactive are those of the source. Unless noted, calls come from the whole dose curve; as a rule, active = well fitted curve in the direction sought with a large enough effect; inconclusive = small, poorly fitted or top-dose-only effect, or another doubt; inactive = no such curve, though single readings can be large; an effect the other way counts as inactive or inconclusive.

Chain of Cellular tumor antigen p53 (Homo sapiens) (P04637 whole entry, looked up): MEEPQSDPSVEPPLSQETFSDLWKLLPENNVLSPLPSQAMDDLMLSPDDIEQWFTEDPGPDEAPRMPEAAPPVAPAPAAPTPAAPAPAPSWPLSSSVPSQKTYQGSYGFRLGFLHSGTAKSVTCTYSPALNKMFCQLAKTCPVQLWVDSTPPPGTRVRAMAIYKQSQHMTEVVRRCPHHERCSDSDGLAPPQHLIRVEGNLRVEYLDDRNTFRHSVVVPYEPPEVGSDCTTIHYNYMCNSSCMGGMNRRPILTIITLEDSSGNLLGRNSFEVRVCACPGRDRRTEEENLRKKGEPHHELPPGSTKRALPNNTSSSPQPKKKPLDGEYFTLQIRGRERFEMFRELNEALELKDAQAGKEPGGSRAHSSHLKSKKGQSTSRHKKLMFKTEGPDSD

On to `COc1cccc(OC)c1OCCNCC1COc2ccccc2O1` (stereo not given), for which, in test [1], the activation is 7.71%. The Potency result in test [2], in test [3] and in test [4] was “inactive” in each case.
`CCN(CC)CCCN(c1ccccc1)C1Cc2ccccc2C1`: the activation in test [1] was -2.82% and -37.7%. For the same molecule, the Potency entry in test [2], in test [3] and in test [4] was “inactive” each time.
Turning to `N=c1nc(N2CCCCC2)cc(N)n1O`, in test [1], the activation is -6.36% and -9.21% and -2.97%. Besides, the Potency entry in test [2], in test [3] and in test [4] was “inactive” throughout.
`C[C@]12C[C@H](O)[C@H]3[C@@H](CCC4=CC(=O)CC[C@@]43C)[C@@H]1CC[C@@H]2C(=O)CO`: the activation in test [1] is -5.02% and -5.37%. The Potency entry in test [2], in test [3] and in test [4] was “inactive” in each case.
Consider `CN(C)CCN(Cc1cccs1)c1ccccn1`, for which the activation in test [1] is -15.3% and -8.14%. The Potency entry in test [2], in test [3] and in test [4] was “inactive” in each case.
Take `O=C1NC(=O)c2c1c(-c1ccccc1)cc1[nH]c3ccc(O)cc3c21`: in test [1], the activation was -2.02%. For the same molecule, the Potency in test [2] was 26.9 µM (active). Also, the Potency result in test [3] and in test [4] was “inactive” each time.
For the molecule `CCCCCCCCCCCCCCC[C@H](O)[C@H](N)CO`, in test [1], the activation was 14.1%. The Potency result in test [2], in test [3] and in test [4] was “inactive” throughout.
In the case of `CN(C)C(=O)Oc1ccc[n+](C)c1`, the activation in test [1] was -10.7% and 11.9%. The Potency result in test [2], in test [3] and in test [4] was “inactive” each time.
With `NCC(O)(CS(=O)(=O)O)c1ccc(Cl)cc1` (stereo not given), the activation in test [1] is -28.8%. In addition, the Potency result in test [2], in test [3] and in test [4] was “inactive” in each case.
Turning to `CCO/C([O-])=N/c1c[n+](N2CCOCC2)no1`, the activation in test [1] is 9.21% and 19.2%. For the same molecule, the Potency entry in test [2], in test [3] and in test [4] was “inactive” in each case.
Consider `CCCCCCCC/C=C\CCCCCCCC(=O)NCCc1ccc(O)c(O)c1`, for which the activation in test [1] is 9.28%. Further, the Potency result in test [2], in test [3] and in test [4] was “inactive” each time.
On to `Cn1cc(C2=C(c3ccc(Cl)cc3Cl)C(=O)NC2=O)c2ccccc21`, for which the Potency in test [1] is 10.7 µM (active); in test [2] it was 2.39 µM (active). Moreover, the Potency result in test [3] and in test [4] was “inactive” in each case.
For `CC(C)NCC(O)COc1ccc(CC(N)=O)cc1` (stereo not given), the activation in test [1] is -17.7%. The Potency result in test [2], in test [3] and in test [4] was “inactive” each time.
Turning to `CCCCCCCCCCC/C=C\C(C)(C)/C=C\CCCC(=O)O`, the activation in test [1] was -22.9%. For the same molecule, the Potency result in test [2], in test [3] and in test [4] was “inactive” in each case.
As for `CCCNC(C)C(=O)Nc1ccccc1C` (stereo not given), in test [1], the activation was -9.21% and 30.8%. The Potency entry in test [2], in test [3] and in test [4] was “inactive” throughout.
With `NC(N)=NCc1cccc(I)c1`, the activation in test [1] is -18.3%. The Potency result in test [2], in test [3] and in test [4] was “inactive” each time.
With `CN(C)CCOC(=O)COc1ccc(Cl)cc1`, in test [1], the activation was -18.4% and -20.3%. Moreover, the Potency result in test [2], in test [3] and in test [4] was “inactive” throughout.
For `C[C@]12CC[C@@H]3c4ccc(O)cc4C[C@@H](CCCCCCCCCS(=O)CCCC(F)(F)C(F)(F)F)[C@H]3[C@@H]1CC[C@@H]2O` (stereo not given in full), in test [1], the activation is 5.86% and -66.3%. For the same molecule, the Potency entry in test [2], in test [3] and in test [4] was “inactive” each time.
`C=CCc1ccccc1OCC(O)CNC(C)C` (stereo not given): the activation in test [1] was 2.82% and -28%. Further, the Potency entry in test [2], in test [3] and in test [4] was “inactive” throughout.
Take `CN(C)CC/C=C1\c2ccccc2COc2ccccc21`: the activation in test [1] was -10.9% and -21.6%. Moreover, the Potency result in test [2], in test [3] and in test [4] was “inactive” each time.
Regarding `CNC(=O)c1cc2c(cn1)[nH]c1ccccc12`, in test [1], the activation was 11.5%. Moreover, the Potency entry in test [2], in test [3] and in test [4] was “inactive” in each case.
In the case of `CC1(C)CCC=[N+]1[O-]`, in test [1], the activation was 8.43%. The Potency entry in test [2], in test [3] and in test [4] was “inactive” throughout.
On to `C[N+]1(C)CCC(OC(=O)C(c2ccccc2)c2ccccc2)CC1`, for which the activation in test [1] was -16.4%. For the same molecule, the Potency entry in test [2], in test [3] and in test [4] was “inactive” throughout.
For the molecule `O=C1C2C=CC=CC2=NC(=S)N1CCN1CCC(=C(c2ccc(F)cc2)c2ccc(F)cc2)CC1` (stereo not given), the activation in test [1] is -39.4%. The Potency entry in test [2], in test [3] and in test [4] was “inactive” throughout.
Regarding `CC(=O)c1ccc(S(=O)(=O)NC(=O)NC2CCCCC2)cc1`, the activation in test [1] is 3.35% and -2.1%. The Potency entry in test [2], in test [3] and in test [4] was “inactive” in each case.
Take `CC(=O)C(C)=O`: in test [1], the activation is -5.18%. The Potency entry in test [2], in test [3] and in test [4] was “inactive” each time.
As for `NC(N)=NC(N)=Nc1cccc(Cl)c1`, in test [1], the activation was -3.06%. Moreover, the Potency result in test [2], in test [3] and in test [4] was “inactive” in each case.
`COc1cc(C(O)CO)ccc1OS(=O)(=O)O` (stereo not given): the activation in test [1] is 5.13%. The Potency result in test [2], in test [3] and in test [4] was “inactive” in each case.
For the molecule `N=C(N)SCCN`, the activation in test [1] was -11.7%. The Potency result in test [2], in test [3] and in test [4] was “inactive” each time.
For `CC(C)NNC(=O)c1ccncc1`, the activation in test [1] is 1.67% and -19%. Further, the Potency result in test [2], in test [3] and in test [4] was “inactive” throughout.
